Hits are enriched below; roughly 8.7% of the tested compounds scored in any of these assays.
Vaccinia mCherry: qHTS for Stage-Specific Inhibitors of Vaccinia Orthopoxvirus: mCherry Reporter Primary qHTS | 0.63% of 310,000 active | Potency, µM (doses to about 36.5 µM), usual class: inhibitors | Vaccinia virus mCherry reporter infection, fluorescence; calls by dose curve; tested in A549 cells; further: nearly all actives have a fitted effect of over 35% in size
Pf growth 96h: Primary qHTS for delayed death inhibitors of the malarial parasite plastid, 96 hour incubation; AID 504834, 2011; P. falciparum luciferase reporter growth, 96 h; Potency, µM (series often up to 28.7 µM), most hits filed as inhibitors; 6.9% of 320,000 active
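Two-generation exposure (96 h) targets delayed-death phenotype. Reporter parasites carrying integrated firefly luciferase, in red cells at 2% hematocrit and 0.05% parasitemia final, kept at 37 C, 5% CO2; luminescence loss indicates inhibition.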
Pf growth 48h: Primary qHTS for delayed death inhibitors of the malarial parasite plastid, 48 hour incubation; 5.9% of 310,000 active; P. falciparum luciferase growth in erythrocytes, 48 h; Potency, µM (doses to about 28.7 µM), usual class: inhibitors; AID 504832, 2011
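First compound was added to culture medium, then infected red cells at 0.1% parasitemia and 2% hematocrit (final). After incubation at 37 C under 5% CO2, luciferase detection reagent was dispensed and light output recorded.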
Vaccinia Venus: qHTS for Stage-Specific Inhibitors of Vaccinia Orthopoxvirus: Venus Reporter Primary qHTS; Vaccinia virus Venus reporter expression, fluorescence; Potency, µM (series often up to 36.5 µM), most hits filed as inhibitors; 0.46% of 330,000 active; AID 720580, 2013; calls by dose curve; tested in A549 cells; further: nearly all actives have a fitted effect of over 30% in size
CLK4 ADP-Glo: Confirmaiton Assay for Inhibitors of CDC-like Kinase 4 (ADP-Glo Assay). shares compounds with Pf growth 48h. recombinant Clk4, RS peptide, ADP-Glo luminescence. Potency, µM (series often up to 80 µM), most hits filed as inhibitors. 80% of 65 active. AID 1969, 2009
Target sequence (Q9HAZ1 whole entry, looked up): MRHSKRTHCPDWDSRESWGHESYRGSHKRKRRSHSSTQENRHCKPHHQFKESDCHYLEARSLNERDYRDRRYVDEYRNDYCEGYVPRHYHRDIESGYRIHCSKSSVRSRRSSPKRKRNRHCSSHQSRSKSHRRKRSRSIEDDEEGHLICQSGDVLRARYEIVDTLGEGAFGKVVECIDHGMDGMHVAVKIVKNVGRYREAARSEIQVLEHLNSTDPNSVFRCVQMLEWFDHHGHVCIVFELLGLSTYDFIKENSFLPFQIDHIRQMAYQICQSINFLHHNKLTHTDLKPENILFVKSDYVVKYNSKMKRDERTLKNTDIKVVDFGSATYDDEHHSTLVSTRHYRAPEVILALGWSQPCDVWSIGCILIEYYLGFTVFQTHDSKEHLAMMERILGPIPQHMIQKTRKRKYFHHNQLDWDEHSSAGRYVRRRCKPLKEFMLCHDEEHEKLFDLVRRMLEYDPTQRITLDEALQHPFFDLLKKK
CLK4 cf ADP-FP: Confirmation Assay for Inhibitors of CDC-like Kinase 4 (ADP-FP Assay); AID 1983, 2009; shares compounds with Pf growth 48h; 70% of 65 active; Potency, µM (top dose mostly 80 µM), usual class: inhibitors; recombinant Clk4, ADP Transcreener FP, RS peptide
A number is an active result; . = inactive; ? = inconclusive; / = not tested or not shown. Unless noted, the call rests on the fitted dose curve; in most records, active means well fitted curve in the direction sought with a large enough effect; inconclusive means small, poorly fitted or top-dose-only effect, or another doubt; inactive means no such curve, though single readings can be large; an effect the other way counts as inactive or inconclusive.

SMILES	Vaccinia mCherry	Pf growth 96h	Pf growth 48h	Vaccinia Venus	others
COc1ccccc1CNC(=O)CN1C(=O)COc2ccc(S(=O)(=O)Nc3ccccc3)cc21	.	/	/	.
COc1ccc(NC(=O)Cn2cc(S(=O)(=O)N3CCN(c4ccccc4F)CC3)c3ccccc3c2=O)cc1Cl	.	/	/	.
CN(Cc1ccco1)c1cc(-c2ccccc2Cl)ncn1	.	/	/	.
CN(Cc1ccco1)c1ccnc(-c2ccoc2)n1	.	/	/	.
CN(Cc1ccco1)c1ncnc2ccc(-c3ccccc3Cl)cc12	/	?	9.3µM	/	CLK4 ADP-Glo=10µM;CLK4 cf ADP-FP=16µM
